B1: d8r1_design_ppi_156_dldesign_0_cycle0_af2pred (protein)
chain: MEEEREREEERRREARRMAQALENAAEAVAARAAAASPAEQPALARAAESLAAAAKVLQKEDPELGAAVEKRAEAILAEIRAR
B2: d8r1_design_ppi_479_dldesign_0_cycle1_af2pred (protein)
chain: AELAKEAKELAEKGIADPSKAPEAAREIAELFAEAVKKGDNEAAAEAHAELSRIYAANPEAGREGHILAAQLMSKYAVES
B3: d8r1_design_ppi_353_dldesign_0_cycle1_af2pred (protein)
chain: TAAAKAAADAALANLQAFLDVVVAADPQNIARVEKAAQIAISGGKVLAAQHPEVADYAAGAATAAAQAAVDRAKALAAA
B4: d8r1_design_ppi_93_dldesign_0_cycle1_af2pred (protein)
chain: ENKSIAQGLLKAMKAAYEQAKKSGKAAQLKATAEAAKAAAKKAKELGDEETAKELEKLAKEAKELAEKAAAAAA
B5: d8r1_design_ppi_1325_dldesign_0_cycle0_af2pred (protein)
chain: SSGKEKAAEYRAKADALAAQESPETQAQLRALAERVLKAAEEGVEALAKAAAEAAAFGAATSPTAQAAAREAIAAGVAL
B6: d8r1_design_ppi_414_dldesign_0_cycle0_af2pred (protein)
chain: MEEELKKIKELGKKAAKLAEEEGEEGFKKAIAELEKAAAEAAKGEKAKELQKLVGQGIIDVGKAAYKKEEKKEEELAK
B7: d8r1_design_ppi_1493_dldesign_0_cycle0_af2pred (protein)
chain: EEEKKKLREEAIKLAKKAAEIAKKSENAKEVIEEIEKAIKYLEEGDYEKAAKELAKAGRLADPEARGYINRALLKVGEAK
B8: d8r1_design_ppi_1240_dldesign_0_cycle1_af2pred (protein)
chain: DDATLKQAAALIAEGQAAAAQATTDPAYAAKAKEAYKKAGEVYPESSEFFNIAGEKTAQAALDKYKAAQAAAAAAAA
B9: d8r1_design_ppi_302_dldesign_0_cycle1_af2pred (protein)
chain: DEEEGKKSALKAAETARRLAEEAAKQAKEKAADPALAKKYVAKAKAYAKAAEDIAKGFPDNAEIKAAAKEAKKAAQQAKEALKA
B10: d8r1_design_ppi_429_dldesign_0_cycle1_af2pred (protein)
chain: AAAALAAAAAEGAIELAEYQVEIGNLEAARAFVEGALRAAARADPATAAELRARARAVLEEAERRHKERLEA
B11: d8r1_design_ppi_955_dldesign_0_cycle0_af2pred (protein)
chain: LYAELAARVRAIMAAAGMSPREADTVAAFALAAAADPELEEAMREKMRKAAGPEFEPAVEEAIALAREAAAAL
B12: d8r1_design_ppi_480_dldesign_0_cycle1_af2pred (protein)
chain: SAAAATEAKAKAWAAEIIAAAKADPAAAAALATEVVATASEEEIRTLLNILAQQAFKSPDGLTALTAVSAAVAARYA
B13: d8r1_design_ppi_1319_dldesign_0_cycle1_af2pred (protein)
chain: AAAEELKTLAAESIGLIDQAEKALKAGTDELNYLKLVAASARKLGPEIAKLVTAALKAAKAGDKETALKYLKEARKLAEKIAA
B14: d8r1_design_ppi_863_dldesign_0_cycle0_af2pred (protein)
chain: SRAERLIEEAERLAKEAKEAAKRVADSPVAPRAKALADATEAFAKGLKAAAAAGGSMEDQEALLRAARNTAEAAKILAEEAEAARAA
B15: d8r1_design_ppi_636_dldesign_0_cycle0_af2pred (protein)
chain: DYMDALAAMLKAAAEARALAAAGGDAAAIEAALAKAKELGEEAGKLKGESAKGFAEKVIANVEATIAAAKAARAA
B16: d8r1_design_ppi_1379_dldesign_0_cycle1_af2pred (protein)
chain: SAAAGAAVAAAGIAAMRAGAAADGLAGARAAAREAARAAMALFRKDPDAGAAALAALDAAWAAISAALAA
B17: d8r1_design_ppi_1220_dldesign_0_cycle1_af2pred (protein)
chain: AEERAEELAKEAFKLLSEAAKAAATATTEEQVKKGEELAEKAKKLAEELLKEDPSKKGLSEGIKRAAEKVKKAAEEKKKEL
B18: d8r1_design_ppi_640_dldesign_0_cycle0_af2pred (protein)
chain: SEEEEKKAEYLKKAGAAASRAGKVAAANAGNPEIQALAKKAAKALNEAFASNVEEAKKKAEEVEKLAAEAEALAA
B19: d8r1_design_ppi_36_dldesign_0_cycle0_af2pred (protein)
chain: REEVRAKLEAAAAALREVDPVAGEGFRRLAELAFSGEVNGAWAALASLLEHYLPAAEAHDPELGAIVAEAREAALEEWERIQAE
B20: d8r1_design_ppi_655_dldesign_0_cycle1_af2pred (protein)
chain: DDNKAAANAAKTGGNSSNERAKKLLAAGIASGDKALIAQAATLFANAATLYAFANAKTGPEYQANVDAAKANQAAANAALA
B21: d8r1_design_ppi_306_dldesign_0_cycle0_af2pred (protein)
chain: DAARRAKAEALLKQAKEDFKKFAEQAKKEGPSVLKALKNINESVAEHLKKLDPELGEELKKYGEELIKKAEE
B22: d8r1_design_ppi_638_dldesign_0_cycle1_af2pred (protein)
chain: GDARALRRAADNLARRALEELAAQTATAARAAEVAALLEAGRTEGAAKLAEAAALAAADPLLARAGAYLAAAADFLALAEREE
B23: d8r1_design_ppi_429_dldesign_0_cycle0_af2pred (protein)
chain: AAAARAAAAAEGAIAAAKLAGESGNLEALKAFVEAAHAAAAKADPATAAALKAKADATLEAAKKAFKEKEEA
B24: d8r1_design_ppi_991_dldesign_0_cycle0_af2pred (protein)
chain: AAAALTAAVAASIKGLAELARKAIDDKSVVKAAANAAKSAAALDKALGKEMSKKLEEAAKKSPEEAVKTIEEVAAKVAAAAAA
B25: d8r1_design_ppi_246_dldesign_0_cycle1_af2pred (protein)
chain: ADPEAAARARAAAAVAGATELLKANPANTPAFAAANAEALADSPAAPEAKAAMAKIAAEAEKAAAARKAAEEAAK
B26: d8r1_design_ppi_569_dldesign_0_cycle0_af2pred (protein)
chain: EPSPRVQALLHVGRAAATLIAASGTEAGRAAAAELARLAFEAAASSPEEGQKLLEEALARADEVAAGLPADAAAAVRAHLEAALAAMK
B27: d8r1_design_ppi_988_dldesign_0_cycle1_af2pred (protein)
chain: SEAAMAAAIAAAHAAAQAVVAADPAAAPFARALMSYAMLAVSDPAAGLAGLAAVAEAAAAAGAAAMAAVAAATRAALAAAHA
B28: d8r1_design_ppi_423_dldesign_0_cycle0_af2pred (protein)
chain: SEFDKNMELLKEAGAAISELTARARAEADAAAAEGPDAVRAVAAERIEEARRITEELGEKSSLKESFRGMAERTARTIEAYAAAVIA
B29: d8r1_design_ppi_502_dldesign_0_cycle1_af2pred (protein)
chain: SLEELVAKAEKYLKEAAKLSPASLAPSVANALAGITEAAKVSPKAAYNLAKSFLDYVKKNGTAEAAKEAEKALEELEKAAK
B30: d8r1_design_ppi_1305_dldesign_0_cycle0_af2pred (protein)
chain: ARAEELAEALLAKAKELSKLPMGEAAKAAAAEARALAEQDPETALAAAELAYKRASEDPSVSSKVRALLGAALGAATQQLAAQKAAA
B31: d8r1_design_ppi_1471_dldesign_0_cycle0_af2pred (protein)
chain: MDDSFGKNVIIDAEREIKRFEEAAKKAEEEDKEVAKEIKKIAEEIKKEAEKIKKGEGKLEHSKKALEAMSKGARLVAEFKAK
B32: d8r1_design_ppi_679_dldesign_0_cycle0_af2pred (protein)
chain: AAAAARAAIVDETIARIRAELASRPSLAAFAESVLRRGLALGNEAEAARNVAAMLEAAGATAAAAVAREAAARIEAL
B33: d8r1_design_ppi_149_dldesign_0_cycle0_af2pred (protein)
chain: DEAAEIFAKALDEMDKKVKEAKEEVKKALEEGEKKDPEEAKKKAKEIIEKAIKELKEIAEKAAKKVPKLGPAAKATAEATAKVLK
B34: d8r1_design_ppi_699_dldesign_0_cycle0_af2pred (protein)
chain: AAVAAAAAAGKAAIEKIEKAAKEAEKINKESGKALKSLAEQAKKLLAEGIANPATRDAKLAGVNNIAAGAETLAKALKEEKA
B35: d8r1_design_ppi_1206_dldesign_0_cycle1_af2pred (protein)
chain: SPAAQWAALDADLKQARELAKKAKEVGNEEEAKKVEAALKKAEAAAAAARADPSLYHEARRAVGEAQVEALKVISKG
B36: d8r1_design_ppi_41_dldesign_0_cycle1_af2pred (protein)
chain: RGEEILKKAKEAATRALQLASKDPSLLPLALKALALASEAGYAIAHEGVEKGEELAEKAEKLTEEIEKLAE
B37: d8r1_design_ppi_1316_dldesign_0_cycle1_af2pred (protein)
chain: SAVAKAAAAAAAAAKKALASHPAIGAAVARSIELGKLEEAAAFATAAAKALIGEEAGEALGKELDKLVAAAKAAA
B38: d8r1_design_ppi_371_dldesign_0_cycle0_af2pred (protein)
chain: SAEKAALLAQGKAYFATAKAAAAAAIKLKEAGGSEKTVQALIEQAKAAGEKATALFEAYDPELGKKVKEEVDALLAAAKA

The binders below were run against PDL1, Q9NZQ7.
PDL1, Q9NZQ7, sequence (Q9NZQ7 whole entry): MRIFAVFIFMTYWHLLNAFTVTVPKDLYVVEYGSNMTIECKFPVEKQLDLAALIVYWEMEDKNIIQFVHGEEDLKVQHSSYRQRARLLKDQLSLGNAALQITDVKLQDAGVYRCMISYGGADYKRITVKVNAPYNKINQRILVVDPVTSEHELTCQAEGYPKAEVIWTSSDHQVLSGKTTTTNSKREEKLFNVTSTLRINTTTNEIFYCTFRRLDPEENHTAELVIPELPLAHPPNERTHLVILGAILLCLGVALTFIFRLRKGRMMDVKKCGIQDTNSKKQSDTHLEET

Binding in a display sort, inactive:
B1 not found, B2 not found, B3 not found, B4 not found, B5 not found, B6 not found, B7 not found, B8 not found, B9 not found, B10 not found, B11 not found, B12 not found, B13 not found, B14 not found, B15 not found, B16 not found, B17 not found, B18 not found, B19 not found, B20 not found, B21 not found, B22 not found, B23 not found, B24 not found, B25 not found, B26 not found, B27 not found, B28 not found, B29 not found, B30 not found, B31 not found, B32 not found, B33 not found, B34 not found, B35 not found, B36 not found, B37 not found, B38 not found
